Bioassay records as filed in PubChem BioAssay.
Shown is part of a subset that was picked to be rich in hits.
Giardia FBPA inh – qHTS Assay for Inhibitors of Fructose-1,6-bisphosphate Aldolase from Giardia Lamblia | purified Giardia FBPA | 0.71% of 290,000 active | Potency, µM (titrated, usually from 59.6 µM), usual class: inhibitors | A8B2U2; note: nearly all actives have a fitted effect of over 55% in size
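Giardia FBPA (40 nM reagent) was preincubated 10 min at RT with compound (up to 57.5 uM final), then substrate plus GAPDH/TPI/NAD/arsenate coupling system with diaphorase/resazurin was added; resorufin fluorescence (525/598 nm) was read after 20 min.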
Sm TGR inh – qHTS Assay for the Inhibitors of Schistosoma Mansoni Peroxiredoxins; Schistosoma mansoni thioredoxin glutathione reductase (TGR), Q962Y6; 3% of 360,000 active; purified TGR, DTNB reduction, TNB absorbance 405 nm; Potency, µM (doses to about 114 µM), actives largely listed as inhibitors; note: nearly all actives have a fitted effect of over 60% in size
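First, TGR (20 nM dispensed) and NADPH were mixed with compound. Second, a 15 min room-temperature incubation followed. Third, further NADPH and then DTNB were added to start the reaction. Finally, TNB absorbance was monitored kinetically.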
LmPK inhibitor – qHTS Assay for Inhibitors of Leishmania Mexicana Pyruvate Kinase (LmPK); purified LmPK, Kinase-Glo ATP luminescence, 1 h; Potency, µM (doses to about 57.5 µM), usual class: inhibitors; 0.37% of 290,000 active
Target sequence (Q27686 whole entry, looked up): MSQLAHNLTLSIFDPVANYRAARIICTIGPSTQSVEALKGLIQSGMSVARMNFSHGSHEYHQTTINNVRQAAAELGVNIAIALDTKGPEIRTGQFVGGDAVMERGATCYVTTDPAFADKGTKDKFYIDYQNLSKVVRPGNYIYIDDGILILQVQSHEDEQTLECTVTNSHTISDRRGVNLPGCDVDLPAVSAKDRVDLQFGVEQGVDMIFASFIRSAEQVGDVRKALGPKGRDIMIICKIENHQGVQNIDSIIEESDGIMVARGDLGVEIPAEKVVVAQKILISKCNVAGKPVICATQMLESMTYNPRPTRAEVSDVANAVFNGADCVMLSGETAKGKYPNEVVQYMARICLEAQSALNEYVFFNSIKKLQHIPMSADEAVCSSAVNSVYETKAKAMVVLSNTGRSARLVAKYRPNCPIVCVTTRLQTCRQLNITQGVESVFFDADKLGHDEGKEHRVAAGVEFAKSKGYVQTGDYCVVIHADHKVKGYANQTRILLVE
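Pyruvate kinase activity monitored as ATP production (luciferase luminescence). Conditions: 0.1 nM enzyme, 0.5 mM PEP, 0.1 mM ADP, 1 h, RT; normalized against uninhibited and no-enzyme wells.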
Shiga inhibitor – A qHTS for Small Molecule Inhibitors of Shiga Toxin. Vero cells, Shiga toxin protein synthesis inhibition reporter. inhibition, % at 38.7 µM. 9.2% of 290,000 active. AID 2315, 2010; in the data active = inhibition mostly above about 28%, no sharp cut-off; inactive = mostly below about 43%
TbPYK inhibitor – qHTS of Trypanosoma Brucei Inhibitors. pyruvate kinase (Trypanosoma brucei), Q57TT1. TbPYK enzyme, Kinase-Glo Plus ATP luminescence, 45 min. Potency, µM (highest dose often 76.8 µM), hits mostly inhibitors. 0.12% of 410,000 active; note: nearly all actives have a fitted effect of over 50% in size
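Readout: single end-point luminescence (Kinase-Glo Plus, 10 min). Reaction conditions were TbPYK/substrate plus 130 uM ADP, 45 min at RT, pH 7.2 TEA buffer. No-enzyme wells served as controls, and data were normalized before concentration-response fitting.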
CHX counter – Cycloheximide Counterscreen for Small Molecule Inhibitors of Shiga Toxin; cell reporter, cycloheximide protein synthesis inhibition counterscreen; max response, %; 12% of 300,000 active; in the data active = max response mostly above about 13%, no sharp cut-off; inactive = mostly below about 14%; note: read at 38.3 µM for the half of the compounds with a filed dose
Hits are given with their value; n = inactive; u = inconclusive; x = no result shown. Unless noted, calls come from the whole dose curve; as a rule, active = well fitted curve in the direction sought with a large enough effect; inconclusive = small, poorly fitted or top-dose-only effect, or another doubt; inactive = no such curve, though single readings can be large; an effect the other way counts as inactive or inconclusive.

SMILES | Giardia FBPA inh | Sm TGR inh | LmPK inhibitor | Shiga inhibitor | TbPYK inhibitor | CHX counter
N#Cc1c(-c2ccccc2F)cc(C2CC2)nc1SCC(=O)c1cccs1 | n | n | n | n | n | 13
COc1ccc(CCNC(=O)CS(=O)Cc2nc(-c3ccc(C)cc3)oc2C)cc1OC (configuration not stated) | x | u | n | n | n | n
C=C1C(=O)[C@@]23[C@H](O)C[C@@H]4C(C)(C)CC[C@H](O)[C@]4(C)[C@@H]2C[C@H](O)[C@@H]1[C@H]3O | n | 10µM | n | n | n | n
Cc1cc(C)c2nc(N(Cc3cccnc3)C(=O)CCS(=O)(=O)c3ccccc3)sc2c1 | x | n | x | n | n | n
O/N=C/c1ccn(-c2ccc(Br)cc2)c1 | n | n | n | 68.9 | n | 40.4
Cc1cc(Nc2ccc(F)c(F)c2)nc(-c2ccccc2O)n1 | n | n | n | n | n | n
c1ccc2c(c1)CCN(c1nc3cc4c(cc3s1)OCCO4)C2 | u | n | 22µM | n | n | 34
CC(=O)Nc1ccc(-c2nc3ccc(Cl)cc3[nH]2)cc1 | n | x | x | x | x | x
Cc1ccc(-c2cc(C(=O)N3CCOCC3)no2)cc1 | n | n | n | n | n | n
COc1cccc(-c2csc(N3CCN(C(=S)Nc4cccc(C)c4)CC3)n2)c1 | n | x | n | n | n | 18
Cc1ccc(-n2ncc(C(=O)N3CCN(C4CCCCC4)CC3)c2C2CCN(C(=O)OC(C)(C)C)CC2)cc1 | x | n | x | x | n | x
CC1(C)CC(=O)c2cc(-c3nc(-c4ccc(Cl)cc4)cs3)c(=O)[nH]c2C1 | x | n | x | x | n | x
COc1ccc(NC(=O)C2C(=O)N(CCO)C3(C)CC2c2ccccc2O3)cc1 (configuration not stated) | u | n | n | n | n | n
O=C(Nc1ccccc1)Nc1ccc2ccccc2n1 | n | u | n | n | n | n
COc1ccc(CNC(=O)C2CC(c3ccccc3[N+](=O)[O-])=NO2)cc1 (configuration not stated) | n | n | n | 64.9 | n | 28.6
COc1ccc(SCC(Cc2ccccc2)N2CCN(C)CCC2=O)cc1 (configuration not stated) | n | x | x | n | x | n
Cc1cc(OCc2ccc(C(=O)n3cccn3)o2)ccc1Cl | n | n | n | 65 | n | 30
CCc1ccc(-c2nc3cc(NC(=O)c4cc5ccccc5cc4OC)ccc3o2)cc1 | x | n | x | x | n | x
CC(C)c1ccc(NC(=O)c2ccc3c(c2)CCCN3S(C)(=O)=O)cc1 | x | n | x | x | n | x
O=C(CCCCCN1C(=O)c2cccc3cccc(c23)C1=O)NO | n | x | x | n | x | n
O=C(NC(=S)Nc1cccc2[nH]ncc12)c1ccccc1 | n | u | n | 58 | n | 36
CCOc1ccc(NC(=O)Cn2ncc3ccccc32)cc1 | n | n | n | 74 | n | 38
COc1ccccc1N1CCN(C(=O)/C=C/c2ccccc2)CC1 | n | n | n | n | n | n
Nc1cccc2nsnc12 | u | 35.5µM | n | n | n | n
COc1ccc(NS(=O)(=O)c2cccc(C(=O)N3CCOCC3)c2)cc1 | x | x | x | x | n | x
SMILES | Giardia FBPA inh | Sm TGR inh | LmPK inhibitor | Shiga inhibitor | TbPYK inhibitor | CHX counter
CCOc1ccc2nc(NC(=O)CSc3nc(-c4ccccc4)c(C#N)c(=O)[nH]3)sc2c1 | u | n | n | 39 | n | 41
COc1ccc(C2NN=C(c3ccc(C)cc3)S2)cc1 (configuration not stated) | n | n | n | 105.5 | n | 57.1
COc1cc(/C=N/NC(=O)c2ccc(N)cc2)ccc1OC(=O)c1cccc(C)c1 | n | n | n | n | n | n
Cn1c(CCN2CCOCC2)nc2cc(NC(=O)COc3ccccc3)ccc21 | n | n | n | n | n | n
CC(C)(C)NC(=O)COC(=O)/C=C/c1ccccc1[N+](=O)[O-] | n | n | n | 38.5 | n | 23.8
COc1ccc(CN=C(Nc2ccccc2)SC2CC(=O)NC2=O)cc1 (configuration not stated) | n | n | n | 143 | n | 44
Cc1cc(C)c(C#N)c(SCc2ccccc2[N+](=O)[O-])n1 | n | n | n | n | n | n
O=C(Nc1cc(Cl)ccc1Oc1ccccc1)c1cnccn1 | n | n | n | n | n | n
Cc1cc2nc(-c3ccc(SCC(=O)Nc4ccc5c(c4)OCCO5)nc3)[nH]c2cc1C | n | n | n | 157 | n | 48
O=S(=O)(Nc1cc(O)cc2cccnc12)c1ccc(Br)s1 | 3.2µM | x | x | n | x | n
O=c1[nH]cnc2scc(-c3ccc(-c4ccccc4)cc3)c12 | n | n | n | n | n | 28.7
CC(=O)Nc1ccc(C(=O)Nc2ccc(S(=O)(=O)N3CCOCC3)cc2)cc1 | n | n | n | n | n | 15.9
O=C(COC(=O)c1ccc2ncsc2c1)Nc1ccccc1Cl | x | x | x | x | n | x
CCOC(=O)c1nn(-c2ccc(F)cc2)c(=O)cc1OCC(=O)Nc1ccc(OCC)cc1 | x | n | x | x | n | x
O=C(Nc1cc(Cl)ccc1Cl)c1cc(S(=O)(=O)NCCc2ccccc2)ccc1F | x | n | x | x | n | x
COc1cccc(CN2CCN(Cc3ccc(OC)c(OC)c3)CC2CCO)c1 (configuration not stated) | n | n | n | n | n | n
Cc1cc(NCCCN)nc(-c2ccccc2O)n1 | n | n | n | n | n | 25.4
COc1ccc(NC(=O)CSc2oc(-c3ccc(C)cc3)nc2S(=O)(=O)c2ccc(C)cc2)c(OC)c1 | x | 50.1µM | x | x | n | x
CC(=O)Nc1sc(N/N=C\c2ccccc2F)nc1-c1cccs1 | n | n | n | 62 | n | 38
CC(=O)Nc1ccc2nc(SCC(=O)Nc3ccc(N4CCOCC4)c(Cl)c3)sc2c1 | n | n | n | 98 | n | 69
COc1ccc(-c2noc(-c3ccoc3C)n2)cc1 | n | n | u | 56 | n | 59
Oc1ccc(N2CCN(C(c3ccncc3)c3nnnn3C3CCCC3)CC2)cc1 (configuration not stated) | n | n | n | n | n | n
CC(=O)COc1ccc2cc(-c3ccccc3)c(=O)oc2c1 | n | n | n | 72.7 | n | 42.0
CC1CCCCN1C(=O)CSc1nnc(-c2cccc(Cl)c2)o1 (configuration not stated) | x | n | x | x | n | x
Cc1ccc2nc(SCC3CCCCO3)[nH]c2c1 (configuration not stated) | n | n | n | 43.9 | n | 29.7
CS(=O)(=O)c1nc(S(=O)(=O)c2ccc(Cl)cc2)c(N2CCC(C(N)=O)CC2)s1 | x | 11µM | n | n | n | n
O=[N+]([O-])c1cccc(-c2nc(-c3ccncc3)no2)c1 | n | n | n | n | n | n
O=C1C(=O)N(CCN2CCOCC2)C(c2ccccc2)/C1=C(\O)c1ccc2c(c1)OCCO2 (configuration not stated) | x | n | n | 23.1 | n | 36.4
O=C(CC1C(=O)N(c2ccccc2)C(=O)N1Cc1ccc2c(c1)OCO2)Nc1ccccc1 (configuration not stated) | x | n | x | x | n | x
COc1ccc(C(=O)NC(=S)NCc2ccco2)cc1OC | n | u | n | n | n | n
